Experimental data reported in PubChem BioAssay (NCI).
This is part of a sample that, as a whole, favours compounds with a hit. Of some 83,000 tested, about 20% had one in any assay.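 Treatment: one concentration, 48 hours, 96-well format. Scoring: percent growth, with anything below 10 considered active.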 Values without a mark were called inactive. Calls of active or inactive are those of the source.

Test system: UACC-257 melanoma
Assay: NCI-60 one-dose screen, 48 h (100 = growth as untreated, 0 = no growth, -100 = all killed)
Details: 10 µM unless noted

First: CN(C(=O)CN1C(=O)/C(=C/c2ccco2)SC1=S)C1CCS(=O)(=O)C1 (centres undefined)
Second: Cc1ccc(C(C(=O)NC2CCCCC2)N(Cc2ccccc2Cl)C(=O)c2ccc(CN3CCOCC3)o2)o1 (centres undefined)
The growth of the first is lower: 96.4% for the first, 103% for the second.

First: Cc1ccc(Nc2nnc(-c3c[nH]c4ccccc34)o2)c(C)c1
Second: Cc1ccc(-c2cc(-c3ccccc3)[nH]c(=O)c2C#N)cc1
The growth of the first is lower: 60.9% for the first, 101% for the second.

Going from `Cc1ccccc1NC(=O)c1cccc(NC(=O)CCl)c1` to `Cc1ccc(Cl)cc1NC(=O)N/C(N)=N/c1nc2ccccc2s1`, the growth falls from 47.5% to 44.8%.

First: Clc1ccc(CNc2nc(SCCN3CCOCC3)nc3c2cnn3CC(Cl)c2ccc(Br)cc2)cc1 (centres undefined)
Second: COc1ccc2[nH]c(=O)c(CSc3ccccc3Nc3nccc(-c4ccc5c(c4)OCO5)n3)cc2c1
The growth of the first is lower: 33.2% for the first, 96.6% for the second.

Compared with `CCN1C(=O)N(CC)C2NNC(Sc3c(C(=O)O)c4ccccc4n(CC(C)C)c3=O)=NC21` (centres undefined), `COc1ccc(/C=C/c2nc3ccccc3c(=O)n2CC(=O)Nc2ccccc2)cc1` is higher in growth: 50.3% for the first, 93.5% for the second.

Compound `COc1ccc(OC)c(Cn2cc(C#N)c(N)c2C(=O)c2ccc(Br)cc2)c1` has a growth of 55.6%.

`O=C(c1ccc(Cl)cc1)C1[C@H](c2ccccc2Cl)[C@@H](c2ccccc2)NC12C(=O)Nc1ccccc12` (some centres undefined) was tested, and the growth was 1.79% (active).
`CCc1ccc(SC2c3cc(OC)ccc3Oc3nc(N)c(C#N)c(N)c32)cc1` (centres undefined) was tested, and the growth was -9.43% (active).
With `O=C(N/N=C/c1ccc(B(O)O)s1)c1[nH]c2ccc(Br)cc2c1-c1ccccc1` the growth was -77.4% (active).
